“And” between values parts separate entries of the source, which are not always exact repeats. Equal entries are not always repeated. Records with an inconclusive call do not appear. The source made the active and inactive calls. The call rests on the fitted dose curve; in most records, active means well fitted curve in the direction sought with a large enough effect; inconclusive means small, poorly fitted or top-dose-only effect, or another doubt; inactive means no such curve, though single readings can be large; an effect the other way counts as inactive or inconclusive. Residues, ends and D or L forms follow the SMILES beside them. *: point of attachment. Cbz = O=C(OCc1ccccc1)*
Experiments:
[1] = biological target: Cellular tumor antigen p53 (Homo sapiens) (UniProt P04637); test: Primary qHTS for small molecule compounds that upregulate eGFP-tagged delta133p53alpha (in N-terminal) cells. (AID 2060322); conditions: NCI-H358 eGFP-delta133p53alpha fluorescence, 24 h; activation: hits give high values; further: nearly all actives have a fitted effect of over 75% in size;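 on activation: 0% = DMSO vehicle and 100% = reference activator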
Cellular tumor antigen p53 (Homo sapiens), sequence (P04637 whole entry, looked up): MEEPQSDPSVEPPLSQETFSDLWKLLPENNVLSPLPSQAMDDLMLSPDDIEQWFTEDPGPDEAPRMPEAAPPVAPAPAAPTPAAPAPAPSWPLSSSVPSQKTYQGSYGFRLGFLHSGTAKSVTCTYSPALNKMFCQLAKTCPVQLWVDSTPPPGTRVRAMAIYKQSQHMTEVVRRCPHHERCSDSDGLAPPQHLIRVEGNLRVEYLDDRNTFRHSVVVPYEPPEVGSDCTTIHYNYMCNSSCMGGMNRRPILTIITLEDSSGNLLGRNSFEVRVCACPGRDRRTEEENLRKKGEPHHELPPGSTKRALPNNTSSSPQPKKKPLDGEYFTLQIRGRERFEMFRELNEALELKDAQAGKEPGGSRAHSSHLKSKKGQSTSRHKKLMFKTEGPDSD
Method in brief: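 NCI-H358 cells pre-induced 24 h with 10 ng/ml doxycycline to express N-terminal eGFP-delta133p53alpha, then dosed 24 h at 37C without doxycycline; fixed, Hoechst-stained, GFP intensity by laser scanning cytometry, normalized to DMSO (0%) and 57.5 uM 5-azacytidine (100%).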

[2] = BET inhibitor-based combinations targeting novel dependencies in MECOM-rearranged (r) AML: SET-2 cell line (AID 2202231); conditions: SET-2 AML cells viability, CellTiter-Glo luminescence, 48 h; viability: hits give low values, concentration not given here; further: nearly all actives have a fitted effect of over 35% in size;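 on viability: plate controls were DMSO treated cells for no effect and wells without cells for full effect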
Method in brief: (§1)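 A 48 hr incubation preceded viability reading by CellTiter-Glo, with 15 min room-temperature development. Dose series had 11 points; normalization used DMSO and empty wells; AUC was computed and mean-centered per line as Z-AUC.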

[3] = BET inhibitor-based combinations targeting novel dependencies in MECOM-rearranged (r) AML: OCI-AML3 cell line (AID 2202232); conditions: CellTiter-Glo luminescence, 48 h; Potency: OCI-AML3 viability; series mostly up to 46 µM; further: nearly all actives have a fitted effect of over 35% in size
Method in brief: as §1

[4] = BET inhibitor-based combinations targeting novel dependencies in MECOM-rearranged (r) AML: MV-4-11 cell line (AID 2202233); conditions: MV-4-11 AML viability, CellTiter-Glo luminescence, 48 h; series mostly up to 46 µM; further: nearly all actives have a fitted effect of over 45% in size
Method in brief: (§2)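 Each compound is tested in an 11-point concentration series against 500 seeded cells/well for 48 hr. The luminescent viability signal is normalized to DMSO and blank wells, then reduced to AUC and a cell-line-centred Z-AUC.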

[5] = BET inhibitor-based combinations targeting novel dependencies in MECOM-rearranged (r) AML: HNT-34 cell line (AID 2202234); conditions: HNT-34 AML viability, CellTiter-Glo luminescence, 48 h; series mostly up to 46 µM; further: nearly all actives have a fitted effect of over 35% in size
Method in brief: as §2

[6] = BET inhibitor-based combinations targeting novel dependencies in MECOM-rearranged (r) AML: UCSD-AML1 cell line (AID 2202235); conditions: UCSD-AML1 AML cells viability, CellTiter-Glo, 48 h; series mostly up to 46 µM; further: nearly all actives have a fitted effect of over 40% in size
Method in brief: as §2

[7] = BET inhibitor-based combinations targeting novel dependencies in MECOM-rearranged (r) AML: AML-191 cell line (AID 2202236; further: nearly all actives have a fitted effect of over 35% in size); conditions: AML-191 viability, CellTiter-Glo luminescence, 48 h; series mostly up to 46 µM
Method in brief: as §1

[8] = BET inhibitor-based combinations targeting novel dependencies in MECOM-rearranged (r) AML: AML-194 cell line (AID 2202237; further: nearly all actives have a fitted effect of over 40% in size); conditions: AML-194 (MECOM-r AML) viability, CellTiter-Glo, 48 h; series mostly up to 46 µM
Method in brief: as §1
Potency means the concentration at half of the fitted maximal effect.

O=C(NC(Cc1cc(=O)[nH]c2ccccc12)C(=O)O)c1ccc(Cl)cc1 (stereo not drawn)
inactive: activation [1] -0.837% and -7.77% | viability [2] 120% | Potency [3] | Potency [4] | Potency [5] | Potency [6] | Potency [7] | Potency [8]

CCc1ccc(OCc2ccccc2C(=O)Nc2ccc3nc(C)cc(N)c3c2)cc1
inactive: activation [1] 45.3%
active: Potency [2] 6610 nM | Potency [3] 8330 nM | Potency [4] 5900 nM | Potency [5] 4170 nM | Potency [6] 7420 nM | Potency [7] 7420 nM | Potency [8] 6610 nM

NNC(=O)c1ccncc1
inactive: activation [1] -11.9% and -4.14% | viability [2] 110% | Potency [3] | Potency [4] | Potency [5] | Potency [6] | Potency [7] | Potency [8]

COC[C@H](NC(=O)c1cnc(C)s1)C(=O)N[C@@H](COC)C(=O)N[C@@H](Cc1ccccc1)C(=O)[C@@]1(C)CO1
active: Potency [1] 17200 nM | Potency [2] 166 nM | Potency [3] 93.4 nM | Potency [4] 83.3 nM | Potency [5] 93.4 nM | Potency [6] 132 nM | Potency [7] 186 nM | Potency [8] 332 nM

O=C(NCCO[N+](=O)[O-])c1cccnc1
inactive: activation [1] -0.853% and 0.837% | viability [2] 114% | Potency [3] | Potency [5] | Potency [6] | Potency [7] | Potency [8]
active: Potency [4] 4680 nM

CC(C)C[C@@H](C=O)NC(=O)[C@H](CC(C)C)NC(=O)[C@H](CC(C)C)NC(=O)OCc1ccccc1 (Cbz-Leu-Leu-Leu-aldehyde)
active: Potency [1] 2730 nM | Potency [2] 1480 nM | Potency [3] 1860 nM | Potency [4] 2350 nM | Potency [5] 2350 nM | Potency [6] 2950 nM | Potency [7] 2350 nM | Potency [8] 2630 nM

Source: PubChem BioAssay (NCATS)
